TWEAK Fn14 block: inhibitors of TWEAK-Fn14 signaling, primary screen, luciferase reporter cells, uHTS; inhibition, % at 10 µM; 360,000 compounds, 2% hits; TWEAK-stimulated Fn14 reporter cells, luciferase luminescence, 8 h; in the data active = inhibition above about 50%
PPC-1+TRAIL kill: compounds killing PPC-1 cancer cells with TRAIL present, primary screen, TRAIL potentiator project, ATPLite luminescence, uHTS; PPC-1 cells + TRAIL, ATPLite viability luminescence; cell killing (% activity), % at 4 µM or 5 µM; 220,000 compounds, 0.41% hits; AID 1443, 2008;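 active = cell killing above 50% in the first pass at 4 µM, then a duplicate retest at 5 µM averaging 50% or more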
Platelet DG rel: inhibitors of platelet dense granule secretion, primary screen, cell-based, MLPCN, human platelets; human platelet-rich plasma, SFLLRN dense granule ATP release, luminescence; inhibition, %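 (compounds screened at 7.5 µM in platelet-rich plasma)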; 300,000 compounds, 0.22% hits; AID 1663, 2009;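 active = mean replicate score, as percent of positive control, at or above 50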
TROY NFkB inh: inhibitors of TROY-driven NF-kB signaling, primary screen, Q293 LMP1-TROYcd cells, NF-kB luciferase, uHTS; Q293 LMP1-TROYcd NF-kB luciferase reporter, 4 h; inhibition, % at 10 µM; 360,000 compounds, 0.98% hits;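 active = compounds whose plate-normalised and pattern-corrected inhibition of the luciferase reporter signal at the single screening dose is 50% or more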
HSP90 inh: HSP90 inhibitors, primary screen, cell lysate, luminescence; inhibition, % at 5.6 µM; 290,000 compounds, 0.91% hits; Heat shock protein HSP 90 (rabbit reticulocyte lysate; luciferase refolding); AID 1789, 2009; Rabbit reticulocyte lysate, luciferase refolding luminescence, 3 h;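 active = inhibition above the screen-wide mean plus 3 SD, computed separately per campaign, cut at about 16% in these data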;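 note: inhibitors lower the luminescence because luciferase stays unfolded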
C8 TRAIL sens: viability loss with TRAIL in NB7+C8 cells, primary screen, TRAIL sensitizer project, cell-based, ATPlite luminescence; inhibition (viability loss, TRAIL sensitization), % at 10 µM; 360,000 compounds, 1% hits;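 active = compounds causing at least 50% loss of cell viability in the single-dose screen, relative to plate controls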
Hits are given with their value; - = inactive; . = no result shown. This is a sample that favours compounds with a hit; in the whole collection about 3.5% have one here.

SMILES	TWEAK Fn14 block	PPC-1+TRAIL kill	Platelet DG rel	TROY NFkB inh	HSP90 inh	C8 TRAIL sens
c1ccc(CNc2nc(NCc3ccccc3)c3sccc3n2)cc1	-	.	.	58	.	-
Cc1cccc(NC(=S)N(CCN2CCOCC2)Cc2cc3cc4c(cc3[nH]c2=O)OCCO4)c1	67	-	-	73	-	-
Cc1ccc(-c2nc(=S)c3c(n2CCN2CCOCC2)CC(C)(C)OC3)cc1	-	-	-	52	-	-
CC1CN(CCOCCSc2ccc(Cl)cc2)CC(C)O1 (centres undefined)	-	.	-	-	-	-
O=C(Nc1cc(S(=O)(=O)Nc2ccc(Cl)cc2)ccc1O)c1ccc(S(=O)(=O)N2CCCCCC2)cc1	-	-	-	57	-	-
NC(=O)C1CC12c1ccccc1-c1ccccc12 (centres undefined)	-	.	-	-	-	-
Cc1cc2ncn(/N=C/c3ccc([N+](=O)[O-])s3)c2cc1C	-	-	-	-	-	-
COc1ccccc1NS(=O)(=O)c1cc([N+](=O)[O-])ccc1N/N=C/c1c[nH]c2ccccc12	56	-	-	52	-	-
CCCc1cc(=O)oc2cc(OCC(=O)N3CCc4ccccc43)ccc12	-	-	74	-	-	-
CC1Cc2ccccc2N1S(=O)(=O)c1cccc(C(=O)NCCCO)c1 (centres undefined)	-	-	-	.	-	-
CC(C)C(=O)N1CCN(c2ccc(NC(=O)c3ccc4c(c3)OCCO4)cc2)CC1	-	-	-	-	-	-
O=C(CCNC(=O)c1ccc(Br)cc1)NCc1ccncc1	-	.	-	-	.	-
COc1ccc(NC(=S)N/C(=N/CS(=O)(=O)c2ccccc2)c2ccccc2)cc1	52	-	-	-	-	-
O=C(NCCN1CCOCC1)c1ccc(=O)n(Cc2ccc(Cl)cc2)c1	-	-	-	-	-	-
Oc1cccc2ccc(/C=C/c3ccccc3Cl)nc12	95	.	-	74	-	-
Cc1cc(C)n(-c2nc(Nc3ccccc3C)nc(-n3nc(C)cc3C)n2)n1	.	-	-	.	-	.
CN1C2CCC1/C(=C\c1ccccc1)C(=O)/C2=C\c1ccccc1	56	-	-	-	-	-
CC(=O)Nc1cc(-c2ccc(CO)cc2)cn2c(-c3ccc(F)c(Cl)c3)cnc12	-	.	.	-	.	-
O=C(Nc1cccc(C(F)(F)F)c1)Nc1nnc([C@H]2C[C@H](O)[C@@H](CO)O2)s1	-	.	.	-	.	-
O=c1[nH]c2ccccc2cc1-c1nnn(-c2ccc(F)cc2)n1	-	-	-	-	-	62
CC(=Cc1ccccc1)C=C1SC(=S)N(CCCC(=O)Nc2ccc(C(=O)O)cc2)C1=O	63.6	.	.	-	.	-
COc1cccc(C=Cc2nccc3ccccc23)c1OC	-	.	.	-	.	60.5
COc1ccc(C=C2CS(=O)(=O)CC(=Cc3ccc(OC)cc3)C2=O)cc1	88	.	.	56	.	-
COc1cc(OC)c(OC)cc1/C=C/c1cc(C(=O)O)c2ccccc2n1	-	-	-	-	-	-
Cc1ccc(C)c(C(=O)CCC(=O)O)c1	-	-	-	-	-	-
SMILES	TWEAK Fn14 block	PPC-1+TRAIL kill	Platelet DG rel	TROY NFkB inh	HSP90 inh	C8 TRAIL sens
NC1=C(Cl)C(=O)c2ccc(S(N)(=O)=O)cc2C1=O	107.7	.	.	85.7	.	91.6
CO/N=C/c1ccc(Oc2ccc([N+](=O)[O-])cc2[N+](=O)[O-])c(OC)c1	-	-	-	-	-	-
CN(C)c1cc(NC(=O)CNC(C)(C)C)c2ccccc2n1	51	-	-	-	-	-
CC(C)NC(=O)c1cc(C2CCCCN2C(=O)c2ccccc2)on1 (centres undefined)	-	.	.	-	.	-
C=CCNC(=O)/C(C#N)=C/c1c(C)nn(-c2ccc(Cl)cc2)c1Cl	51	-	-	-	-	-
COCCNC(=O)c1cccc(Nc2nc(-c3ccccc3)c3cc(Cl)ccc3n2)c1	62.8	-	-	-	-	-
CC(OC(=O)C1=COCCO1)C(=O)c1ccc(C(C)(C)C)cc1 (centres undefined)	-	.	.	-	.	-
O=c1cc(CSc2ccccc2)nc(-c2ccncc2)[nH]1	-	-	-	-	-	-
O=C(NCc1nc2ccccc2[nH]1)C1=C[C@@H](c2csc3ccccc23)C[C@@H](OCc2ccc(CO)cc2)O1	56.6	-	-	-	-	-
O=[N+]([O-])c1cccc(OCCN2CCC(Cc3ccccc3)CC2)c1	-	.	-	-	-	-
O=[N+]([O-])c1c(Nc2ccc(O)cc2)cc(Cl)c2nonc12	67	.	56	83	-	96
Nc1ccccc1SC1CC(=O)N(Cc2ccccc2)C1=O (centres undefined)	-	-	-	-	-	-
O=C(CSc1ccc(Cl)cc1)NC1CCCc2ccccc21 (centres undefined)	-	-	-	73.6	-	-
CN(C)c1ccc(Nc2ncnc3ccc(Br)cc23)cc1	82.2	.	-	-	-	-
CC(O)(c1cccc(F)c1)c1nc(-c2ccc(S(C)(=O)=O)cc2)cs1 (centres undefined)	-	.	.	-	.	-
CCOc1ccccc1NC(=O)CSc1nc2nc(-c3cccs3)cc(C(F)(F)F)c2c(=O)[nH]1	-	-	-	63	-	-
Cc1cc2oc(=O)cc(-c3ccccc3)c2c(C)c1-c1ccc(O)cc1	-	.	.	53	.	-
COc1cccc2cc(-c3cn4ccc(C)cc4n3)c(=O)oc12	-	.	-	-	-	-
CC(=O)Nc1ccc(NC(=O)c2nc(S(=O)(=O)Cc3ccccc3)ncc2Cl)cc1	58	.	-	-	-	-
C[C@@H]1CN([C@@H](C)CO)C(=O)c2cccc(NC(=O)C3CCCCC3)c2O[C@@H]1CN(C)Cc1ccc(Cl)c(Cl)c1	-	.	.	-	.	-
COc1cccc(Nc2nc(-c3sc(C)nc3C)cs2)c1	-	.	-	-	-	-
N=C1CCCC1C(=S)SCCC(N)=O (centres undefined)	-	.	.	-	.	-
Cc1csc(CNc2ncnc3ccc(-c4cccnc4)cc23)c1	-	.	.	-	.	-
CC(OC(=O)C1=COCCO1)C(=O)Nc1ncc(Cl)cc1Cl (centres undefined)	-	.	.	-	.	-
COc1ccc(OC)c(/C=N\Nc2nccs2)c1	-	.	-	-	.	-
Cc1ccccc1OCC(=O)NCC(=O)N/N=C/c1cccc([N+](=O)[O-])c1	.	-	-	.	-	.

High-throughput results deposited in PubChem by several laboratories.
